Assay outcomes: PubChem, several laboratories
TLR9-MyD88 block: TLR9-MyD88 interaction inhibition | inhibition, % at 4.98 µM | CHO BLA complementation TLR9-MyD88, CCF4 FRET ratio | actives 0.21% (n = 340,000) | AID 504734;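 active means inhibition above the mean over all tested compounds plus 3 SD, cut at about 21% in these data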;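 further: 0% = DMSO only wells and 100% = clavulanate BLA inhibitor control wells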
NOD2-RIPK2 inh: blocks binding of human NOD2 to RIPK2; CHO BLA complementation NOD2-RIPK2, CCF4 ratio; inhibition, % at 4.98 µM; O43353; AID 624267; actives 0.38% (n = 360,000); in the data active means inhibition above about 21%;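 further: 0% = vehicle only and 100% = reference blocker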
Target sequence (O43353 whole entry, looked up): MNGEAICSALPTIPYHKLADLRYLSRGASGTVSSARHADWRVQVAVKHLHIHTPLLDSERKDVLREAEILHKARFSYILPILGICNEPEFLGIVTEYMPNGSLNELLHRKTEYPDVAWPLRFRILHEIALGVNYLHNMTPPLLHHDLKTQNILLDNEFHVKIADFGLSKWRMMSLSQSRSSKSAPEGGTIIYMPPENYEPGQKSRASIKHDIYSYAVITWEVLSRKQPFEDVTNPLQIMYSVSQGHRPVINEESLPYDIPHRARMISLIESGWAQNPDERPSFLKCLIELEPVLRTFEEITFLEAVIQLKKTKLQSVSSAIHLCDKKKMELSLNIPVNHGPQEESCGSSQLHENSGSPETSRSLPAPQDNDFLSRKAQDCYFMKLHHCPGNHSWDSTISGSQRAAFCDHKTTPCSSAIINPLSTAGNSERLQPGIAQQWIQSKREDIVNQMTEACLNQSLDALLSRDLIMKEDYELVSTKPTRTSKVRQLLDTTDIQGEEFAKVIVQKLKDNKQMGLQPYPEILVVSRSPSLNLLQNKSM
Myeloid diff MLP: promotes myeloid progenitor differentiation | ER-HoxA9 myeloid progenitors, lysozyme-GFP differentiation, flow cytometry | calls only at 10 µM | actives 1% (n = 360,000);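 active means normalized GFP-positive differentiation at or above the plate's own cutoff, the solvent-only control mean plus 3 SD; inconclusive means no clear call, values can overlap the other calls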;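 further: cells exposed to compound for four days before flow analysis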
TLR4-MyD88 BLA: inhibitors of human TLR4-MyD88 binding; O00206+Q99836; HeLa CL3-4 TLR4/MyD88 BLA complementation, FRET ratio; inhibition, % at 8.4 µM; actives 0.18% (n = 200,000); AID 861; in the data active means inhibition above about 25%;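 further: 0% = vehicle and 100% = reference inhibitor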
ABCB6 inh MLPCN: blocks the human ABCB6 transporter. Q9NP58. K562-ABCB6 porphyrin accumulation, flow cytometry, 1 h; stronger effect = lower value. fluorescence ratio to DMSO, % at 10 µM. actives 0.19% (n = 360,000);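 active means fluorescence ratio to DMSO below 75%, the collection mean minus 3 SD; inconclusive means too few cells collected in the well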;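 further: signal is porphyrin accumulated inside mitochondria; 100% equals median channel fluorescence of DMSO control wells; lower ratio means ABCB6 inhibition with less porphyrin fluorescence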
Myeloid diff: promotes myeloid progenitor differentiation; actives 2% (n = 2,300); calls only; ER-HoxA9 myeloid progenitors, GFP/Mac1 double-positive flow; shares compounds with Myeloid diff MLP;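 active means share of green or green-and-red cells above 9 and 9% in run 1 or 4 and 3% in run 2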
GFP autofluor: compound fluorescence in myeloid differentiation counter-screen; shares compounds with Myeloid diff MLP; ER-HoxA9 myeloid progenitors, no estrogen, GFP autofluorescence flow cytometry; vehicle wells 0%, positive control 100%; fluorescence response, % (test concentration not listed); actives 7.4% (n = 2,300);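 active means over 5% cells positive for green fluorescent reporter, or over 2% positive for both it and APC stain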;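 further: range taken on the double positive population between DMSO and positive control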
Active calls of the source: *; i = inactive; ? = inconclusive; . = no result given; + = active, no number. Shown are actives, neighbours in structure and some others; about 1.7% of the full set was active somewhere.

SMILES | TLR9-MyD88 block | NOD2-RIPK2 inh | Myeloid diff MLP | TLR4-MyD88 BLA | ABCB6 inh MLPCN | Myeloid diff | GFP autofluor
COc1ccc(NC(=O)CNC(=O)c2ccc([N+](=O)[O-])cc2)cc1 | 1 | 0 | i | -3 | 96 | . | .
CC(C)c1nnc(NC(=O)C2CCCN2C(=O)Nc2cccc(Cl)c2)s1 (centres undefined) | -3 | -14 | i | . | 103 | . | .
Cc1nn(C)cc1/C=C/C(=O)c1ccccc1 | -13 | 0 | i | 16 | 99 | . | .
COc1ccc(OC)c(CC(=O)Nc2ccc3c(c2)CCC3)c1 | -4 | -3 | i | . | 97 | . | .
COc1cccc(OC)c1C(=O)Nc1nc2ccc(S(C)(=O)=O)cc2s1 | 1 | -5 | + | -3 | 94 | i | 0
CN1/C(=C/C=C/c2n(C)c3cc([N+](=O)[O-])c([N+](=O)[O-])cc3[n+]2C)C(C)(C)c2ccccc21 | -27 | -12 | + | . | 130 | i | 7.2*
CCN(C(=O)COC(=O)CNC(=O)C1CCCCC1)c1ccccc1 | 1 | -8 | i | . | 101 | . | .
Oc1ccc(/C=C/c2ccc3ccccc3n2)cc1 | -1 | 17 | + | -3 | 101 | i | 20*
COc1cc(NC(=O)CN2C(=O)COc3ccc(S(=O)(=O)N4CCOCC4)cc32)cc(OC)c1 | 3 | 6 | i | . | 104 | . | .
O=C(NCCO)/C(=C\c1ccc([N+](=O)[O-])o1)NC(=O)c1ccccc1 | -27 | -5 | i | -5 | 99 | i | 0
COc1cc(OC)cc(-c2nnc(SCC(=O)N(C(C)C)C(C)C)o2)c1 | 0 | -8 | i | 6 | 94 | . | .
Cc1c(Br)c(O)c(Br)c2sc(=O)oc12 | -6 | -4 | i | . | 101 | i | 0
Cc1cc(C)c(S(=O)(=O)N2CCN(c3ccc([N+](=O)[O-])c(-n4nc(C)cc4C)c3)CC2)c(C)c1 | -2 | -9 | i | 10 | 92 | . | .
Nc1ccc(N2CCN(c3ccc(F)cc3)CC2)cc1 | 1 | -4 | + | 18 | 103 | i | 0
Cc1cccc(C(=O)NC2CCN(C(=O)N3CCOCC3)CC2)c1 | 8 | -5 | + | -9 | 93 | i | 0
O=C(NCc1ccco1)c1ccc(Cl)cc1[N+](=O)[O-] | -12 | -5 | i | . | 84 | . | .
Cc1ccccc1OCc1nnc(SC(C)C(=O)O)n1-c1ccccc1 (centres undefined) | -7 | -9 | i | . | 105 | . | .
O=C(CN1CCOCC1)Nc1scc2c1c(=O)oc1ccccc12 | . | -1 | i | . | 99 | . | .
CC(Nc1cccc(C(=O)NC2CC2)c1)c1nnc(-c2ccccc2)o1 (centres undefined) | -2 | -9 | i | . | 96 | . | .
O=C(N/N=C/c1ccc([N+](=O)[O-])o1)c1cc2ccccc2o1 | -1 | -3 | i | . | 102 | i | 0
Cc1ccc(-c2nc(C=Nc3ccc(O)cc3)c(O)o2)cc1 | 12 | 16 | i | 13 | 99 | i | 0
CCC(=O)Nc1ccc(C(=O)NNC(=O)CCCCC(=O)NNC(=O)c2ccc(NC(=O)CC)cc2)cc1 | -10 | -5 | i | . | 98 | . | .
O=c1[nH]cc(N(CCO)CCO)c(=O)[nH]1 | -4 | -5 | i | . | 98 | . | .
CC(C)c1nc(SCC(=O)N2CCCC2)c2c(=O)n(C)c(=O)n(C)c2n1 | -1 | 1 | + | . | 99 | i | 0
COc1ccc(/C=C/C(=O)NCCC(=O)N2CCCN(C)CC2)cc1 | -15 | -4 | i | 5 | 103 | i | 0
SMILES | TLR9-MyD88 block | NOD2-RIPK2 inh | Myeloid diff MLP | TLR4-MyD88 BLA | ABCB6 inh MLPCN | Myeloid diff | GFP autofluor
Nc1nc(SCc2ccc(Cl)cc2Cl)c2ncn(C3OC(CO)C(O)C3O)c2n1 (centres undefined) | 7 | -2 | i | . | 100 | . | .
CCOc1ccc(NC(=O)CN2CCc3ccccc3C2)cc1 | -9 | -1 | i | . | 104 | . | .
O=C(CCN1CCN(c2ccccc2)CC1)Nc1ccccc1F | -9 | 7 | i | 0 | 103 | i | 0
CC(C)(C)c1ccc(C(=O)N2CCC2(C)C(=O)Nc2cccc3ncccc23)cc1 (centres undefined) | . | -13 | i | . | 98 | . | .
Cc1c(NS(=O)(=O)c2ccc(Cl)c(C(=O)OCC(=O)NCc3ccco3)c2)c(=O)n(-c2ccccc2)n1C | -2 | -7 | i | -16 | 96 | . | .
O=C(COC(=O)c1ccc([N+](=O)[O-])o1)NC1CCCCC1 | -8 | 1 | i | . | 106 | . | .
CCCCn1c(N)c(N(CC(C)C)C(=O)c2ccc(-c3ccc(C(C)=O)cc3)o2)c(=O)[nH]c1=O | -24 | -3 | i | . | 99 | . | .
CCC(C)Nc1nc(OCC(F)(F)F)nc(OCC(F)(F)F)n1 (centres undefined) | -7 | -6 | i | 4 | 96 | . | .
COCCn1c(Cc2ccccc2)nnc1SCC(=O)NC1CCCCC1 | 2 | -9 | i | . | 98 | . | .
CC(C)CN(C(=O)COC(=O)C12CC3CC(CC(C3)C1)C2)c1c(N)n(Cc2ccccc2)c(=O)[nH]c1=O | 19 | 9 | + | . | 98 | i | 9.5*
Cc1ccc(C(=O)CSC2=C(C#N)C(c3ccco3)C3=C(CCCC3=O)N2)cc1 (centres undefined) | 2 | 8 | ? | 1 | 105 | . | .
CC(C)C[C@H]1CN=C(Nc2ccccc2)N1CCCC1CCCC1 | 4 | -3 | i | . | 99 | . | .
COc1ccc(OCc2cc(C(=O)NC3CCOCC3)no2)c2ccccc12 | 2 | -16 | i | . | 106 | . | .
CCOc1ccc(NC(=O)CSc2nc3ccccc3nc2N2CC(C)OC(C)C2)cc1 (centres undefined) | 3 | -10 | i | . | 96 | . | .
CC1=CC(C)(C)N(C(=O)CNC2CCCCC2)c2cc(C)ccc21 | -14 | 1 | + | 6 | 106 | i | 0
COc1ccc(NC(=O)C2(S(=O)(=O)c3ccc(C)cc3)CC2)cc1 | 2 | -7 | i | . | 99 | . | .
CN(C(=O)COC(=O)CCc1c[nH]c2ccccc12)C(c1ccccc1)c1ccccc1 | -10 | -8 | i | -17 | 94 | . | .
CCOc1ccc(N(Cc2cc3cc(OC)ccc3[nH]c2=O)C(=O)C2CCCO2)cc1 (centres undefined) | -6 | -7 | + | 2 | 97 | i | 0
COc1ccc(C2C(C#N)=C(C)NC3=C2C(=O)c2ccccc23)cc1 (centres undefined) | 5 | -10 | i | 5 | 97 | . | .
Cc1ccccc1OCc1nnc(SCCN2CCCC2)n1-c1ccccc1 | -1 | 4 | + | 3 | 106 | i | 0
COCCN(CCOC)Cc1cc(=O)oc2cc(C)c(Cl)cc12 | . | -11 | i | . | 100 | . | .
